Measurements: publication PMC12136788
Residue numbers refer to the chain shown, from its start. Whole data set: some 5,800 sequences, median “enrichment r” near 0.54, cut for the highest 2% near 16. The sample as a whole holds a higher share of the highest values than the screen did.

B1: ENSG00000198589:be:win_3051|CDS|ENSG00000198589|bound_else_gene|NA|bound_elsewhere_windowed (ssRNA)
RNA: GGGAGUUCUACAGUCCGACGAUCAGAAAUGAAAGCUGAGCAAGAAAAUCAGGAGUUACCAGAUGAAGGCACUUUGGAAGAAACACUGACAAAUGAGACAAGGAAUGCAGAUGAUUUAGAAGUAUCUUCUGACAUAAUAGAAGCCAACAGAGGAUUGAGCAUCA
B2: chr8:58582127:58582250:+|3pUTR|ENSG00000137575|unk|total|mutant (ssRNA)
RNA: GGGAGUUCUACAGUCCGACGAUCUUCAUAUUACUUCCGUUCUACCGCAUACUUGCAUCUUUAACAUGCUAUCACCGUACAUUCCGAAUGAUUGCCUUUGAUUUUUUUUUUAAAUUCUGUGUGUGUGUGUGUAAAAUGCCAAUUCAACAGAGGAUUGAGCAUCA
B3: chr3:44491765:44499181:-|three_prime_utr|ENSG00000178917|control|control|control (ssRNA)
RNA: GGGAGUUCUACAGUCCGACGAUCACUAAUCACAGUGGAGACCAUACCUACUUGCUUUUCCUUGGGUCACUAAGGUGGGAGAGUAGGUGCAACUUAGUCUGAUCCUUACUUAGUAGGAAAUUGGGGAUUACAUCUGUCAUUAACCAACAGAGGAUUGAGCAUCA
B4: chr11:59152587:59152688:+|CDS|ENSG00000166801|msi1|FALSE|unique (ssRNA)
RNA: GGGAGUUCUACAGUCCGACGAUCAUUGAAAACUUCAAGAAAAAAAUGAAAGUAAAAAAUGGGGAAACAUUAUUUGAAUUGCAUAGAACAACGUUUGGGAAAGUAACAAAAAAUUCUUCUUCGAUUAAAGUAGUGAAACUUCUUCAACAGAGGAUUGAGCAUCA
B5: chr3:98797769:98798349:-|3pUTR|ENSG00000057019|msi1|total|mutant (ssRNA)
RNA: GGGAGUUCUACAGUCCGACGAUCUUGUUUUUGAUACCUCCUGGCAGCUUCCAUGUCACCACUUGUUCAUACCUGCCCAGAGCCCGUUUCCGACAUGGCAAAACCGAAAUCAUCUGUAAUUUAUCCGCUAACAAUGUAAAACCACAACAGAGGAUUGAGCAUCA
B6: chrX:71101288:71101389:+|CDS|ENSG00000184481|unk|FALSE|unique (ssRNA)
RNA: GGGAGUUCUACAGUCCGACGAUCGGAGGCCCUGCUCACCUCUGAUACGCCACCACCCCCUGCUGACGUCCUCAUGACCCAGGUAGAUCCCAUUCUGUCCCAGGCUCCGACUCUUCUGUUGCUGGGGGGGCUUCCUUCCUCCAGCAACAGAGGAUUGAGCAUCA
B7: chr14:51255895:51255996:+|3pUTR|ENSG00000139921|msi1_unk|FALSE|overlapping (ssRNA)
RNA: GGGAGUUCUACAGUCCGACGAUCGUGAAUCCAUUAGAUUUACAGUAUCGUAAUAUACAAGUUUUCUUUAAAGCCCUCUCCUUUAGAAUUUAAAAUAUUGUACCAUUGAAGAGUUUGGAUGUGUAACUUGUGAUGCCUUAGAAACAACAGAGGAUUGAGCAUCA
B8: chr22:45843749:45843850:+|3pUTR|ENSG00000130638|msi1|FALSE|unique (ssRNA)
RNA: GGGAGUUCUACAGUCCGACGAUCAAAUUGCAAGUGUUUGAAGAUUUAUAAGUACAAAUUUGGGAACAUACAAAUCUUUUAGGUAGUAGAGUUUAACGUGUAUAAGCUAAAAGUGAAAGUAACUGAGUGUUCUCUUGUUUCUUUCAACAGAGGAUUGAGCAUCA
B9: ENSG00000139428:stop:overlap|stop_codon|ENSG00000139428|stop_codon|NA|stop_codon (ssRNA)
RNA: GGGAGUUCUACAGUCCGACGAUCUAUUACUAUUCUUAACACUUACCUGUUCCUGGCUACCAUUUCUCCAUGGCGGGCCUGACUAGGUUUGCUCUGGAAUUAGUCACAGAAAAGGGCCAUACAUUUGCCGAAGAGCUUCAGAAACAACAGAGGAUUGAGCAUCA
B10: ENSG00000198589:be:win_9451|3pUTR|ENSG00000198589|bound_else_gene|NA|bound_elsewhere_windowed (ssRNA)
RNA: GGGAGUUCUACAGUCCGACGAUCUUAAACUAUCAUCUCCACCUUCCUUUUGAUUAGCAAUUUGUACUAAGAAACGAAACAAUGUUAUUUGGUGGUGUAUAAUUCUACUUUUCUAGUAGAUUACUGUGUGGAAUUCUGUGAAAACAACAGAGGAUUGAGCAUCA
B11: ENSG00000070961:be:win_3151|CDS|ENSG00000070961|bound_else_gene|NA|bound_elsewhere_windowed (ssRNA)
RNA: GGGAGUUCUACAGUCCGACGAUCACAUUACUCUGGGGCCAGCUUAUUUCAACAAUUCCAACUAGCCGUUUAAAAUUCCUCAAAGAAGCUGGUCAUGGAACACAAAAGGAAGAAAUACCUGAGGAGGAAUUAGCAGAGGAUGUUCAACAGAGGAUUGAGCAUCA
B12: chr5:111496093:111496242:-|3pUTR|ENSG00000164211|unk|FALSE|unique (ssRNA)
RNA: GGGAGUUCUACAGUCCGACGAUCUUUACAUGUAUAGUUAAAUAUUAAAAUUCAUCUCUUGCAGUUCAAUAAAAGCUAUAGUAUAGAUUUUAUUUUUAAGAAGUUUAUAUAAUUCUUUUGUGAACCAAUAUGUAAAACUAGAAUCAACAGAGGAUUGAGCAUCA
B13: chrX:71300841:71300885:+|3pUTR|ENSG00000147140|msi1_unk|total|mutant (ssRNA)
RNA: GGGAGUUCUACAGUCCGACGAUCCCCCAUAUAUUACCCCUUCAUGUCCUAAAGAAGACAUUUUCUCUCCGAGAUUUUCAUUUCCGUGUAUCUUUAAAAAAAAAUCUUGUGUUAACUUGCCUCCAUCUUUUUCUUGGGUGAGGACAACAGAGGAUUGAGCAUCA
B14: chr6:73594753:73594854:-|3pUTR|ENSG00000119899|unk|FALSE|unique (ssRNA)
RNA: GGGAGUUCUACAGUCCGACGAUCGGUUCACAUACCUGCCUGCUAGUCGGGCAACAUGAAGUAGGACAGUUCUGUUGAUUUUUUAGGGCCAUACUAAAGGGAAUGAGCUGAAACAGACCUCCUGAUACCUUUGCUUAAUUAAACCAACAGAGGAUUGAGCAUCA
B15: chrX:71300841:71300885:+|3pUTR|ENSG00000147140|msi1_unk|FALSE|overlapping (ssRNA)
RNA: B13 RNA with C68U, C69A, C83U, C84A
B16: chr2:16549458:16552935:-|three_prime_utr|ENSG00000197872|control|control|control (ssRNA)
RNA: GGGAGUUCUACAGUCCGACGAUCUUGCUACUGGAGUCCUUUAACAACAUCUAUAACGAUAAAAAAUUCCUAAUUGUUUGUGGUAGUAUUUUAAUUCUAGAUGUGUUAUCUCUCUGGGAAGUAUAGUUUAUAGAAACACAAAAUCAACAGAGGAUUGAGCAUCA
B17: chr16:57253408:57253449:+|3pUTR|ENSG00000102931|msi1_unk|total|mutant (ssRNA)
RNA: GGGAGUUCUACAGUCCGACGAUCUGUGUGGCCGAUUACUUAUCAGAAAACAUAUAUGUCAUCUCCCGAACGAAGAAAAAGCACCGCCGUUCAAUUCCCAGUGUGUCCCUUUGAUUUUUUUUUUUUAACCGUAAAAAUAAGAAUCAACAGAGGAUUGAGCAUCA
B18: chr16:57253408:57253449:+|3pUTR|ENSG00000102931|msi1_unk|FALSE|overlapping (ssRNA)
RNA: B17 RNA with C31U, C32A, C65U, C66A, C83U, C84A, C86U, C87A, C128U, C129A
B19: chr4:25747873:25747886:-|3pUTR|ENSG00000091490|msi1_unk|FALSE|overlapping (ssRNA)
RNA: GGGAGUUCUACAGUCCGACGAUCUAGCAGUUAUAAGGCACCUUGAAAUAAAUUGUUUGUGCCUGGAAAUGCAGGGAGGGCAAUAGCUUUGUAAAUUGGUUUACAUUUUUCUCCUUGAAUUUUUCUAGGGUCCUAGUGCUUCCGCAACAGAGGAUUGAGCAUCA
B20: ENSG00000107863:be:win_3601|CDS|ENSG00000107863|bound_else_gene|NA|bound_elsewhere_windowed (ssRNA)
RNA: GGGAGUUCUACAGUCCGACGAUCAAGGGAAUGGCUGAUAUUGAUAUACAAGAUGAUAAAUGGCGAGAUUUGAAUGUGAUAAGCAGUUUACUAAAAUCCUUCUUCAGAAAACUCCCUGAGCCUCUCUUCACAAAUGAUAAAUAUCAACAGAGGAUUGAGCAUCA
B21: chr6:52502144:52502313:-|3pUTR|ENSG00000065308|msi1|total|mutant (ssRNA)
RNA: GGGAGUUCUACAGUCCGACGAUCUCAGCCAUUCACAAGCAUUCAAAACCAAACCAAACAGCAGUUCAUAUACCUGCCUGAGACCGGCUGGUCCUCACCUCCAGAGCCAGCCAGCCCCGUCAGGGGCCAAACUUACUACCUUGACAACAGAGGAUUGAGCAUCA
B22: chr10:119917856:119917957:+|CDS|ENSG00000107651|unk|total|mutant (ssRNA)
RNA: GGGAGUUCUACAGUCCGACGAUCUAAGAAAAUCACUUUGCCAAGUAUUGGUCGAUUUCGUCACUUUACCAAUGAAACUUUGCCCGAUAUUUUAUUUUAUAACAGCCCCACCUACUGUCAGACAAUUGUGGAAAAAGCCGGAAUCAACAGAGGAUUGAGCAUCA

Biological target: MSI1 full-length (mouse, UniProt Q61474 1-362)
Assay: nsRBNS (natural sequence RNA bind-n-seq); RBNS binding buffer (assumed for nsRBNS): 25 mM Tris pH 7.5, 150 mM KCl, 3 mM MgCl2, 0.01% Triton X-100, 500 ug/ml BSA, 20 U/ml SUPERase-In, 4 C; UNK is unkempt and MSI1 is Musashi-1; names of the RNAs are library labels; protein concentration not given here; high values mean tight binding

MSI1 full-length, sequence (Q61474 whole entry): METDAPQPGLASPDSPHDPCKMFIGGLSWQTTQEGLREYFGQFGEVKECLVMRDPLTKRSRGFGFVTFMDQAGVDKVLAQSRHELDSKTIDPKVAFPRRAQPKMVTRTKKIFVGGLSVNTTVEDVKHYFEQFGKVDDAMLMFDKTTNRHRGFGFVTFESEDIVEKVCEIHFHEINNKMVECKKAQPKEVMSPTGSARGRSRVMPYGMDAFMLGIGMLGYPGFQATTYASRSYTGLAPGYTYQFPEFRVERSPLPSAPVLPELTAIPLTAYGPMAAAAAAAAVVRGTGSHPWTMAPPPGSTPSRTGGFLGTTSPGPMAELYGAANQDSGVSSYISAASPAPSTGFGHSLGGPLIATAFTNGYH

| Binder | binding signal |
| --- | --- |
| B1 | 0.825 enrichment R |
| B2 | 0.478 enrichment R |
| B3 | 0.646 enrichment R |
| B4 | 0.574 enrichment R |
| B5 | 0.808 enrichment R |
| B6 | 0.429 enrichment R |
| B7 | 5.27 enrichment R |
| B8 | 7.75 enrichment R |
| B9 | 18.8 enrichment R |
| B10 | 1.55 enrichment R |
| B11 | 0.641 enrichment R |
| B12 | 2.64 enrichment R |
| B13 | 0.906 enrichment R |
| B14 | 0.746 enrichment R |
| B15 | 16.5 enrichment R |
| B16 | 25 enrichment R |
| B17 | 0.465 enrichment R |
| B18 | 21 enrichment R |
| B19 | 1.14 enrichment R |
| B20 | 0.64 enrichment R |
| B21 | 0.877 enrichment R |
| B22 | 0.52 enrichment R |
